Laboratory results published in PubChem BioAssay (NCI).
The panel holds about 83,000 compounds, 20% with a hit somewhere; the sample as a whole holds those more often.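 The test compound was applied at a single concentration to cells in 96-well plates for 48 hours, and percent growth was recorded.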 The source made the active and inactive calls. How the source made its calls: active means growth percent below 10; inactive means the rest.

Assays:
Assay in all cases: NCI-60 one-dose screen, 48 h (100 = growth as untreated, 0 = no growth, -100 = all killed)
Conditions in all cases: 10 µM unless noted
NCI-H23 lung = tested on: NCI-H23 lung
NCI-H226 lung = tested on: NCI-H226 lung
NCI-H322M lung = tested on: NCI-H322M lung
HOP-62 NSCLC = tested on: HOP-62 NSCLC
NCI-H460 lung = tested on: NCI-H460 lung
HOP-92 NSCLC = tested on: HOP-92 NSCLC
NCI-H522 lung = tested on: NCI-H522 lung
A549/ATCC NSCLC = tested on: A549/ATCC NSCLC
786-0 renal = tested on: 786-0 renal
COLO 205 colon = tested on: COLO 205 colon
DU-145 prostate = tested on: DU-145 prostate
K-562 leukemia = tested on: K-562 leukemia
MALME-3M melanoma = tested on: MALME-3M melanoma
MDA-MB-231 breast = tested on: MDA-MB-231 breast
RXF 393 renal = tested on: RXF 393 renal
SF-268 CNS = tested on: SF-268 CNS
SF-295 CNS = tested on: SF-295 CNS
SF-539 CNS = tested on: SF-539 CNS
UACC-257 melanoma = tested on: UACC-257 melanoma
M14 melanoma = tested on: M14 melanoma

Measured: growth

O=C(Cc1ccc(/C=C/C(=O)c2ncc[nH]2)cc1)Nc1ccc(S(F)(F)(F)(F)F)cc1
inactive: NCI-H23 lung 68.5% | NCI-H226 lung 93.7% | NCI-H322M lung 95% | HOP-62 NSCLC 93.8% | NCI-H460 lung 98.2% | HOP-92 NSCLC 97% | NCI-H522 lung 65.8% | A549/ATCC NSCLC 76.7% | 786-0 renal 88.5% | COLO 205 colon 82.7% | DU-145 prostate 78.5% | K-562 leukemia 17.8% | MALME-3M melanoma 88% | MDA-MB-231 breast 70.4% | RXF 393 renal 94.7% | SF-268 CNS 80% | SF-295 CNS 80.8% | SF-539 CNS 93.2% | UACC-257 melanoma 103% | M14 melanoma 67.7%

O=C(/C=C/c1ccc2c(c1)OCO2)c1c(O)c2ccccc2oc1=O
inactive: NCI-H23 lung 102% | NCI-H226 lung 107% | NCI-H322M lung 107% | HOP-62 NSCLC 80.9% | NCI-H460 lung 103% | HOP-92 NSCLC 103% | NCI-H522 lung 75.7% | A549/ATCC NSCLC 76.5% | 786-0 renal 99.8% | COLO 205 colon 99.3% | DU-145 prostate 109% | K-562 leukemia 69.4% | MALME-3M melanoma 101% | MDA-MB-231 breast 103% | RXF 393 renal 135% | SF-268 CNS 93.6% | SF-295 CNS 100% | SF-539 CNS 105% | UACC-257 melanoma 78.1% | M14 melanoma 94.9%

Cc1cc(Nc2cc(N3CCN(C)CC3)nc(/C=C/c3ccccc3)n2)n[nH]1
active: HOP-62 NSCLC -19.7% | NCI-H460 lung 5.31% | HOP-92 NSCLC -60.5% | NCI-H522 lung -12.4% | A549/ATCC NSCLC -25% | 786-0 renal -94.3% | COLO 205 colon -63.2% | K-562 leukemia -18.8% | MALME-3M melanoma -60.6% | MDA-MB-231 breast 9.8% | RXF 393 renal -86.6% | SF-268 CNS -26.1% | SF-295 CNS -17% | SF-539 CNS -79.1% | UACC-257 melanoma -73.4% | M14 melanoma -76.6%
inactive: NCI-H23 lung 22.3% | NCI-H226 lung 17.7% | NCI-H322M lung 29.5% | DU-145 prostate 26.9%

CC(C)(C)c1cnc(CSc2cnc(NC(=O)C3CCNCC3)s2)o1
active: NCI-H23 lung -22.2% | NCI-H226 lung 3.09% | NCI-H322M lung 5.62% | HOP-62 NSCLC -16.2% | NCI-H460 lung 2.67% | HOP-92 NSCLC -8.65% | NCI-H522 lung -24.8% | A549/ATCC NSCLC 1.61% | COLO 205 colon -45.3% | DU-145 prostate 7.26% | K-562 leukemia 4.07% | MALME-3M melanoma -41.1% | MDA-MB-231 breast 6.82% | RXF 393 renal -51.5% | SF-539 CNS -33.1% | UACC-257 melanoma -25.5% | M14 melanoma -58.6%
inactive: 786-0 renal 12% | SF-268 CNS 12% | SF-295 CNS 11.6%

COc1cc2ncnc(Oc3cccc(NC(=O)Nc4cc(C(C)(C)C(F)(F)F)on4)c3)c2cc1OC
active: NCI-H322M lung 1.62% | HOP-92 NSCLC -3.15% | NCI-H522 lung 0.301% | COLO 205 colon 1.14% | K-562 leukemia 2.56% | MALME-3M melanoma 2.64% | UACC-257 melanoma -10.4% | M14 melanoma -2.42%
inactive: NCI-H23 lung 19.4% | NCI-H226 lung 23.9% | HOP-62 NSCLC 37.1% | NCI-H460 lung 34.3% | A549/ATCC NSCLC 33.4% | 786-0 renal 39.5% | DU-145 prostate 31.4% | MDA-MB-231 breast 10.7% | RXF 393 renal 16.7% | SF-268 CNS 26.9% | SF-295 CNS 38.2% | SF-539 CNS 33%

CCNC(=O)C#Cc1ccc2c(C(=Nc3ccc(CN(C)C)cc3)c3ccccc3)c(O)[nH]c2c1
inactive: NCI-H23 lung 14% | NCI-H226 lung 38.6% | NCI-H322M lung 14.4% | NCI-H460 lung 16.5% | NCI-H522 lung 48.9% | 786-0 renal 24.2% | DU-145 prostate 44.3% | SF-268 CNS 47.8% | SF-295 CNS 59.8%
active: HOP-62 NSCLC 4.11% | HOP-92 NSCLC -66.8% | A549/ATCC NSCLC 6.49% | COLO 205 colon -41% | K-562 leukemia 9.16% | MALME-3M melanoma -11.3% | MDA-MB-231 breast 3.36% | RXF 393 renal -33.7% | SF-539 CNS -6.1% | UACC-257 melanoma -36.3% | M14 melanoma -33.7%

CN(C)C1CCN(C(=O)c2ccc(NC(=O)Nc3ccc(-c4nc(N5CCOCC5)nc(N5CCOCC5)n4)cc3)cc2)CC1
active: NCI-H23 lung 8.52% [2.5 µM] | NCI-H226 lung -18.2% [2.5 µM] | NCI-H322M lung -30.3% [2.5 µM] | HOP-62 NSCLC -21.5% [2.5 µM] | NCI-H460 lung 6.4% [2.5 µM] | HOP-92 NSCLC -32% [2.5 µM] | NCI-H522 lung 8.88% [2.5 µM] | A549/ATCC NSCLC -25.2% [2.5 µM] | 786-0 renal -10.7% [2.5 µM] | COLO 205 colon -31.4% [2.5 µM] | DU-145 prostate 2.99% [2.5 µM] | MALME-3M melanoma -34.1% [2.5 µM] | RXF 393 renal -40.4% [2.5 µM] | SF-295 CNS -31.1% [2.5 µM] | SF-539 CNS -53% [2.5 µM] | UACC-257 melanoma -40% [2.5 µM] | M14 melanoma 7.46% [2.5 µM]
inactive: K-562 leukemia 14.4% [2.5 µM] | MDA-MB-231 breast 17.2% [2.5 µM] | SF-268 CNS 10.6% [2.5 µM]
